Common to all, as to assay: qHTS profiling for inhibitors of Plasmodium falciparum proliferation (AID 504749); further: nearly all actives have a fitted effect of over 60% in size
Common to all, as to conditions: P. falciparum in erythrocytes, SYBR Green DNA, 72 h; series mostly up to 28.7 µM
In general terms: Quantitative high-throughput screening tests each substance at several concentrations.

Experiment [1] relates to CP305. In short, it runs like this:
(§1)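 Each compound contacts P. falciparum-infected red blood cells for 72 h at 37 C; lysis buffer (Tris, EDTA, saponin, Triton X, SYBR Green I) is added and fluorescence measured next morning; values normalized to controls.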

Experiment [2] deals with CP315. In short, it runs like this:
as §1

Experiment [3] deals with CP325. In short, it runs like this: as §1
The test system of experiment [4] is CP329. In short, it runs like this: as §1
Experiment [5] concerns CP335. In short, it runs like this: as §1
Experiment [6] has as its system DFO2036. In short, it runs like this:
as §1

For experiment [7], the system named is DIV17. In short, it runs like this: as §1
Experiment [8] deals with DIV30. In short, it runs like this: as §1
Experiment [9] deals with Dd2. In short, it runs like this: as §1
For experiment [10], the system named is ECU. In short, it runs like this:
as §1

Experiment [11] relates to FAB9. In short, it runs like this:
as §1

For experiment [12], the system named is GB4. In short, it runs like this:
as §1

Experiment [13] concerns HB3. In short, it runs like this:
as §1

Experiment [14] concerns ICS. In short, it runs like this: as §1
The test system of experiment [15] is JCK. In short, it runs like this:
as §1

The subject of experiment [16] is N140. In short, it runs like this:
as §1

For experiment [17], the system named is P93_24. In short, it runs like this:
as §1

Experiment [18] relates to P94_40. In short, it runs like this: as §1
Experiment [19] has as its system PAD. In short, it runs like this:
as §1

Experiment [20] deals with DIV14. In short, it runs like this: as §1

Results filed as inconclusive are left out. Active and inactive are the calls of the source. The call rests on the fitted dose curve; in most records, active means well fitted inhibition curve with a large enough effect; inconclusive means small, poorly fitted or top-dose-only effect; inactive means flat fitted curve, though single readings scatter.
Potency means the concentration at half of the fitted maximal effect.

For `NC(N)=O`, the Potency entry in [1], in experiment [2], in experiment [3], in experiment [4], in [5] and in [6] was “inactive” in each case. For the same molecule, the Potency result in experiment [7], in [8], in experiment [9], in experiment [10], in experiment [11] and in [12] was “inactive” throughout. For the same molecule, the Potency entry in experiment [13], in [14], in [15], in [16], in [17] and in experiment [18] was “inactive” each time. Besides, the Potency result in experiment [19] was “inactive”.

On to `CO/N=C(/C(=O)N[C@@H]1C(=O)N2C(C(=O)O)=C(COC(N)=O)CS[C@H]12)c1ccco1`, for which the Potency result in [1], in experiment [2], in [3], in experiment [4], in experiment [5] and in experiment [6] was “inactive” in each case. For the same molecule, the Potency entry in experiment [20], in experiment [8], in experiment [9], in experiment [10], in experiment [11] and in experiment [15] was “inactive” each time. In addition, the Potency entry in experiment [16], in experiment [18] and in experiment [19] was “inactive” each time. Besides, in experiment [14], the Potency is 8.91 µM (active).

For `CC(C)=CCC/C(C)=C/C=C/C(C)=C/C=C/C(C)=C/C=C/C=C(C)/C=C/C=C(C)/C=C/C=C(\C)CCC=C(C)C`, the Potency result in [1], in experiment [2], in experiment [3], in experiment [4], in [5] and in experiment [6] was “inactive” each time. The Potency entry in experiment [7], in experiment [8], in experiment [9], in [11], in experiment [12] and in [15] was “inactive” throughout. The Potency result in experiment [16] was “inactive”. For the same molecule, in [14], the Potency was 11.2 µM (active).

`O=[N+]([O-])c1c(Cl)cccc1-c1c[nH]cc1Cl`: the Potency entry in [1], in [2], in experiment [3], in experiment [4], in experiment [5] and in experiment [6] was “inactive” each time. Further, the Potency result in experiment [7], in [8], in experiment [9], in experiment [10], in [11] and in experiment [12] was “inactive” each time. Besides, the Potency result in [13], in experiment [15], in experiment [16], in [17] and in experiment [19] was “inactive” in each case.

For the molecule `CC(C)OC(=O)Nc1ccc2nc(-c3cscn3)[nH]c2c1`, the Potency result in experiment [1], in experiment [2], in experiment [3], in [4], in [5] and in experiment [6] was “inactive” throughout. Besides, the Potency result in experiment [20], in experiment [8], in experiment [9], in experiment [10], in [11] and in experiment [12] was “inactive” each time. Besides, the Potency result in experiment [13], in experiment [15], in experiment [16], in experiment [17], in experiment [18] and in [19] was “inactive” each time.

For the molecule `COC(=O)CCC[N+](C)(C)C`, the Potency entry in experiment [1], in experiment [2], in experiment [3], in [4], in experiment [5] and in experiment [6] was “inactive” throughout. In addition, the Potency result in experiment [7], in [8], in experiment [9], in [10], in experiment [11] and in experiment [12] was “inactive” in each case. Also, the Potency result in [13], in experiment [14], in experiment [15], in [16], in experiment [17] and in experiment [18] was “inactive” in each case. In addition, the Potency result in experiment [19] is “inactive”.

As for `CC(C)NCC(O)COc1ccccc1-n1cccc1` (stereo not drawn), the Potency result in experiment [1], in experiment [2], in experiment [3], in experiment [4], in [5] and in [6] was “inactive” in each case. Also, the Potency result in [7], in [8], in [10], in experiment [11], in experiment [13] and in [15] was “inactive” in each case. In addition, the Potency result in experiment [16], in [17], in experiment [18] and in experiment [19] was “inactive” each time.

For the molecule `O=C(O)c1cc(N=Nc2ccc(O)c(C(=O)O)c2)ccc1O`, the Potency result in [1], in [2], in experiment [3], in experiment [4], in experiment [5] and in experiment [6] was “inactive” throughout. In addition, the Potency entry in experiment [7], in experiment [8], in experiment [9], in experiment [10], in [11] and in experiment [12] was “inactive” in each case. The Potency entry in experiment [13], in experiment [15], in [16], in experiment [17], in experiment [18] and in experiment [19] was “inactive” throughout.

As to `O=C(CCCN1CCN2CCCC2C1)c1ccc(F)cc1` (stereo not drawn), the Potency result in experiment [1], in experiment [2], in experiment [3], in experiment [4], in [5] and in [6] was “inactive” throughout. For the same molecule, the Potency entry in experiment [8], in [10], in experiment [11], in experiment [13], in experiment [14] and in experiment [15] was “inactive” each time. In addition, the Potency result in experiment [18] and in experiment [19] was “inactive” throughout. The figures for the Potency in experiment [9] and in experiment [16] were 12.6 µM (active) and 10 µM (active), respectively.

With `Cc1cc(C)c(NC(=O)C[C@H](CC(=O)O)c2cccc3ccccc23)c(C(=O)N2CCC3(CCCC3)CC2)c1`, the Potency result in experiment [1], in experiment [2], in experiment [3], in [4], in experiment [5] and in [6] was “inactive” throughout. Further, the Potency result in experiment [20], in experiment [7], in [8], in experiment [10], in experiment [11] and in [12] was “inactive” in each case. Also, the Potency result in [13], in experiment [15], in experiment [16], in experiment [17], in experiment [18] and in [19] was “inactive” throughout.

Take `CC(=O)Nc1c(I)c(C(=O)O)c(I)c(N(C)C(C)=O)c1I`: the Potency entry in [1], in experiment [2], in [3], in experiment [4], in experiment [5] and in experiment [6] was “inactive” in each case. Moreover, the Potency entry in [20], in [7], in experiment [8], in experiment [9], in experiment [11] and in [12] was “inactive” in each case. In addition, the Potency result in [13], in experiment [14], in experiment [15], in [16], in [17] and in experiment [18] was “inactive” each time. In addition, the Potency result in experiment [19] is “inactive”.

In the case of `O=C(OCc1ccccc1)c1ccc(O)cc1`, the Potency entry in [1], in experiment [2], in experiment [3], in experiment [4], in experiment [5] and in experiment [6] was “inactive” in each case. Further, the Potency result in experiment [7], in experiment [8], in experiment [9], in [10], in experiment [11] and in [12] was “inactive” in each case. Also, the Potency entry in [13], in experiment [14], in experiment [15], in experiment [16], in experiment [17] and in experiment [18] was “inactive” each time. Besides, the Potency result in experiment [19] was “inactive”.

For the molecule `CC(/C=C/C=C(\C)C(=O)O[C@@H]1O[C@H](CO[C@@H]2O[C@H](CO)[C@@H](O)[C@H](O)[C@H]2O)[C@@H](O)[C@H](O)[C@H]1O)=C\C=C\C=C(C)\C=C\C=C(/C)C(=O)O[C@@H]1O[C@H](CO[C@@H]2O[C@H](CO)[C@@H](O)[C@H](O)[C@H]2O)[C@@H](O)[C@H](O)[C@H]1O`, the Potency result in experiment [1], in [2], in experiment [3], in experiment [4], in [5] and in experiment [6] was “inactive” in each case. Also, the Potency result in experiment [7], in experiment [8], in [9], in [10], in experiment [11] and in [12] was “inactive” throughout. For the same molecule, the Potency result in [13], in experiment [14], in experiment [15], in experiment [16], in experiment [17] and in experiment [18] was “inactive” throughout. Also, the Potency entry in [19] is “inactive”.

The values above are taken from PubChem BioAssay (NCATS).
